PubChem BioAssay (Tox21)
Records with an inconclusive call do not appear. The source made the active and inactive calls. Calls follow the shape of the dose curve; as a rule, active = well fitted cell-killing curve with a large enough effect in the repeat runs; inconclusive = weak or mixed curves, or effect the other way; inactive = no such curve, though single readings can be large or run the other way.

Assay: qHTS assay for identifying genotoxic compounds that show differential cytotoxicity against isogenic chicken DT40 cell lines with known DNA damage response pathways - wild type cell line (AID 743012); also: nearly all actives have a fitted effect of over 60% in size
Details: DT40 wild type chicken cells viability, CellTiter-Glo, 40 h; series mostly up to 68.4 µM
From the text: U.S. Tox21 Program National Center for Advancing Translational Sciences [NCATS] NIH Chemical Genomics Center [NCGC] U.S. Environmental Protection Agency [EPA] National Institutes of Environmental Health Sciences [NIEHS] National Toxicology Program [NTP] U.S. Food and Drug Administration [FDA] Tox21 Assay Overview: DNA repair pathways play a critical role in cellular homeostasis by repairing DNA damage induced by endogenous processes and xenobiotics. Isogenic chicken DT40 cell lines deficient in different DNA repair pathways can be used to identify genotoxic compounds and aid in characterizing the nature of the DNA damage induced. Two DNA repair-deficient cell lines with disrupted genes, Rad54/Ku70 or Rev3, were used to screen the Tox21 10K compound library. Possible genotoxicity was based on the presence of a significant increase in cytotoxicity in one or more of the DNA repair-deficient cell lines compared to that observed in the parental DNA repair-proficient cell line. CellTiter Glo viability assay (Promega, Madison, WI) was used to measure cell viability in these cells after compound treatment. This assay includes the data from the wild type cell line.
Tox21 Assay Protocol Summary: 300 DT40 wild type cells in 5 uL/well were dispensed into white, solid-bottom 1536-well plates using a Multidrop Combi (ThermoFisher Scientific, Waltham, MA) dispenser. After the assay plates were incubated at 37 C/5% CO2 for approximately 0.5 hour, 23 nL of compounds dissolved in DMSO, positive controls or DMSO only was transferred into the assay plate by a pintool work station (Kalypsys, San Diego, CA). The assay plates were incubated at 37 C/5% CO2 for 40 hours. After 5 uL per well of CellTiter-Glo reagent was added into each well of the assay plates, the plates were incubated for 30 min at room temperature and the luminescence intensity of the plates was measured using a ViewLux (PerkinElmer, Shelton, CT) plate reader.
Potency is read from the fitted curve at half-maximal effect.

| Compound | Potency |
| --- | --- |
| CC[C@@H](O)C(C[C@@H](C)N(C)C)(c1ccccc1)c1ccccc1 | 55.1 µM (active) |
| CNC(C)[C@@H]1CC[C@@H](N)[C@@H](O[C@H]2[C@H](O)[C@@H](O[C@H]3OC[C@](C)(O)[C@H](NC)[C@H]3O)[C@H](N)C[C@@H]2N)O1 (some centres not stated) | inactive |
| CN1C2CCC1CC(OC(c1ccccc1)c1ccc(Cl)cc1)C2 (configuration not stated) | 2.11 µM (active) |
| CCC(=O)O[C@](Cc1ccccc1)(c1ccccc1)[C@H](C)CN(C)C | 38 µM (active) |
| Cc1ccc2c(c1)[C@]13CCCC[C@@H]1[C@H](C2)N(C)CC3 | 26.6 µM (active) |
| CC(=O)O[C@H]1C[C@H](O[C@H]2[C@@H](O)C[C@H](O[C@H]3[C@@H](O)C[C@H](OC4CC[C@@]5(C)C(CC[C@@H]6[C@@H]5CC[C@]5(C)[C@@H](C7=CC(=O)OC7)[C@@H](O)C[C@]65O)C4)O[C@@H]3C)O[C@@H]2C)O[C@H](C)[C@H]1O[C@@H]1O[C@H](CO)[C@@H](O)[C@H](O)[C@H]1O (some centres not stated) | 2.11 µM (active) |
| Clc1ccc([C@@H]2C[C@H]3CC[C@@H]2N3)cn1 | inactive |
| O=C(O)c1ccccc1[O-].O=C(O)c1ccccc1[O-].[Zn+2] | inactive |
| COc1cc(C[C@H](C)N)c(OC)cc1Br | 70.4 µM (active) |
| C#C[C@]1(OC(=O)CCCCCC)CC[C@H]2[C@@H]3CCC4=CC(=O)CC[C@@H]4[C@H]3CC[C@@]21C | 2.66 µM (active) |
| CCC(=O)O[C@H]1[C@@H](N2CCCCC2)C[C@H]2[C@@H]3CC[C@H]4C[C@H](OC(C)=O)[C@@H](N5CCCCC5)C[C@]4(C)[C@H]3CC[C@@]21C | 2.37 µM (active) |
| C[C@]12CC[C@H]3[C@@H](CCC4=CC(=O)CC[C@@]43C)[C@@H]1CC[C@@H]2OC(=O)CCc1ccccc1 | 5.45 µM (active) |
